{"source": "paper PMC4336329", "about": "(PLoS ONE, 2015)", "note": "About 14,000 (4.5%) of roughly 310,000 compounds showed an effect of 50% or more. The effect is printed as a negative number. For the sample, strong results were picked, then their nearest neighbours and some compounds at random.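 Also: peak tail current of the secondary pulse compared with the same well before compound.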", "data": [{"target": "human ether-à-go-go-related gene (hERG) potassium channel (human, UniProt Q12809)", "sequence (Q12809 whole entry, looked up)": "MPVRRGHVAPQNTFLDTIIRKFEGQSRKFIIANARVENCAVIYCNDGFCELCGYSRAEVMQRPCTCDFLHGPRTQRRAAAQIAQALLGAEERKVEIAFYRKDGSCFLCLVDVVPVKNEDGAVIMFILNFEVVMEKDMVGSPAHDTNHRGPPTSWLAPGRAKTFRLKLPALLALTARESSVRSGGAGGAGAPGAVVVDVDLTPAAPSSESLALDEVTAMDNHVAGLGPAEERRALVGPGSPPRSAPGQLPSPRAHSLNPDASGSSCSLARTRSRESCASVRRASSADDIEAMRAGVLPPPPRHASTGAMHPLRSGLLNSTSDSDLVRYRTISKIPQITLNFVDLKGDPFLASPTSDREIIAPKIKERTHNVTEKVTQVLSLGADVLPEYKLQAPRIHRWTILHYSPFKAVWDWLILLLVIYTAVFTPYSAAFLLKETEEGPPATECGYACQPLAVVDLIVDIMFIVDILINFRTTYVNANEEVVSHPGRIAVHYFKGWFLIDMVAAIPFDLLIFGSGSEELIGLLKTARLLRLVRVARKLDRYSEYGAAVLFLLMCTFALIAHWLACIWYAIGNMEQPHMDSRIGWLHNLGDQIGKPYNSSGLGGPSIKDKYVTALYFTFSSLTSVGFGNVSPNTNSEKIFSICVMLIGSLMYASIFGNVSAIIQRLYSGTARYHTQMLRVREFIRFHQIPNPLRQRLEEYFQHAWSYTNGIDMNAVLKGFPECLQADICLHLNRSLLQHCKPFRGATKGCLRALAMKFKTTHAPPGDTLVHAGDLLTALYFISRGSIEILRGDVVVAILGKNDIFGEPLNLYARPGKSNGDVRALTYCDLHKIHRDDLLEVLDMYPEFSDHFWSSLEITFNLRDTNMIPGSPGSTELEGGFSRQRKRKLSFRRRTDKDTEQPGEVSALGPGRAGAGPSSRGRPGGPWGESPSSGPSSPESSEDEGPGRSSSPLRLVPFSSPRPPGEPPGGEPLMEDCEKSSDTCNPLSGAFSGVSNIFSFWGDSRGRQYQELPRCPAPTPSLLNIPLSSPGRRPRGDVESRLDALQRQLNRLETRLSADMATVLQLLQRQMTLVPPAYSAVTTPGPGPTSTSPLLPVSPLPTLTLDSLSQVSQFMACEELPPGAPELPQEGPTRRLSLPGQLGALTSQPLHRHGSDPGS", "assay": "primary screen, population patch clamp on CHO cells stably expressing hERG; higher = less effect of the substance", "units": {"hERG current change (%, negative = inhibition) at 10uM": "%"}, "values": [{"smiles": "COc1cccc(CN(C)Cc2nc3cc(C(F)(F)F)ccc3c(=O)[nH]2)c1", "hERG current change (%, negative = inhibition) at 10uM": -3.19}, {"smiles": "Cc1cnc(NC(=O)CC2CCCC2)s1", "hERG current change (%, negative = inhibition) at 10uM": 21.5}, {"smiles": "Cc1ccc(Cn2cc(C=O)c3ccccc32)cc1", "hERG current change (%, negative = inhibition) at 10uM": 1.48}, {"smiles": "CN(CC#CC(O)(c1ccccc1)c1ccccc1)C(C)(C)C", "hERG current change (%, negative = inhibition) at 10uM": -69}, {"smiles": "O=C(CC1C(=O)NCCN1C(=S)Nc1ccccc1)Nc1ccc2c(c1)OCCO2", "note": "(stereo not shown)", "hERG current change (%, negative = inhibition) at 10uM": -15.2}, {"smiles": "O=C(Nc1ccc(N2CCOCC2)nc1)c1ccc(Cl)cc1", "hERG current change (%, negative = inhibition) at 10uM": -11.5}, {"smiles": "O=C(c1ccc(Br)cc1)N1CCN(S(=O)(=O)c2ccccc2)CC1", "hERG current change (%, negative = inhibition) at 10uM": -38.5}, {"smiles": "[O-]/[N+](=C\\c1ccccc1)c1ccc(Br)cc1", "hERG current change (%, negative = inhibition) at 10uM": -0.595}, {"smiles": "Cc1ccc2nc(N(CCCN(C)C)C(=O)c3ccc4ncsc4c3)sc2c1", "hERG current change (%, negative = inhibition) at 10uM": -61.4}, {"smiles": "CCNC(=O)c1ccc2c(c1)C1C3CCC(C3)C1C(c1ccccc1)N2", "note": "(stereo not shown)", "hERG current change (%, negative = inhibition) at 10uM": -5.8}, {"smiles": "O=C(C1CCN(Cc2ccc(OCc3ccccc3)cc2)CC1)N1CCCC1", "hERG current change (%, negative = inhibition) at 10uM": -47.1}, {"smiles": "O=C(O)c1ccc(NS(=O)(=O)c2ccc(N3CCCC3)c([N+](=O)[O-])c2)cc1", "hERG current change (%, negative = inhibition) at 10uM": 11.3}, {"smiles": "CCOC(=O)[C@H]1[C@H]2COc3cc(OC)ccc3[C@@H]2N2C(=O)CN(Cc3ccc(OC)cc3)C(=O)[C@@]12C", "hERG current change (%, negative = inhibition) at 10uM": -1.96}, {"smiles": "Cc1ccc(C(C)C)c(OCC(=O)Nc2ccc3c(c2)nc(CN2CCCC2)n3C)c1", "hERG current change (%, negative = inhibition) at 10uM": -76.2}, {"smiles": "CCC(C)(C)NC(=O)C(c1ccc(OC)cc1)N(CCOC)C(=O)CCC(=O)Nc1nccs1", "note": "(stereo not shown)", "hERG current change (%, negative = inhibition) at 10uM": 0.428}, {"smiles": "CCCn1c(C)cs/c1=N\\C(=S)Nc1ccccc1", "hERG current change (%, negative = inhibition) at 10uM": 12.8}, {"smiles": "Cc1c(CCC(=O)O)c(=O)oc2cc(OCc3ccccc3F)ccc12", "hERG current change (%, negative = inhibition) at 10uM": 27.4}, {"smiles": "Cc1cc(Br)ccc1NC(=O)CNC(=O)CSc1n[nH]c(N)n1", "hERG current change (%, negative = inhibition) at 10uM": 18.5}, {"smiles": "COC(=O)c1[nH]c(C)c(/C(O)=C2\\C(=O)C(=O)N(CCN(C)C)C2c2cc(OC)ccc2OC)c1C", "note": "(stereo not shown)", "hERG current change (%, negative = inhibition) at 10uM": 13.6}, {"smiles": "CCCCn1cnc2c(c1=O)c1nc3ccccc3nc1n2Cc1ccc2c(c1)OCO2", "hERG current change (%, negative = inhibition) at 10uM": 24.1}, {"smiles": "CN1CCN(c2oc(COc3ccc(-c4ccccc4)cc3)nc2C#N)CC1", "hERG current change (%, negative = inhibition) at 10uM": -19}, {"smiles": "Cl.c1ccc(CN2CCN(c3nc(NCc4ccco4)c4ccccc4n3)CC2)cc1", "hERG current change (%, negative = inhibition) at 10uM": -68.3}, {"smiles": "CC[N+](CC)(CC)CC(=O)Nc1ccc(SC(F)F)cc1.[Cl-]", "hERG current change (%, negative = inhibition) at 10uM": -3.41}, {"smiles": "CC(C)OC(=O)c1c2c(n3ccccc13)C(=O)c1ccccc1C2=O", "hERG current change (%, negative = inhibition) at 10uM": 5.73}, {"smiles": "CN1CCN(c2ccccc2NC(=O)COc2ccc(Cl)cc2)CC1", "hERG current change (%, negative = inhibition) at 10uM": -59.9}, {"smiles": "CCOC(CNC(=O)c1cccn2c(=O)c3cc(Cl)ccc3nc12)OCC", "hERG current change (%, negative = inhibition) at 10uM": -7.16}, {"smiles": "C/C(=N\\NC(=O)C(O)c1ccccc1)c1ccc(Br)s1", "note": "(stereo not shown)", "hERG current change (%, negative = inhibition) at 10uM": 1.82}, {"smiles": "COc1ccc(-c2oc3ccc(-c4cc(OC)c(OC)c(OC)c4)cc3c2-c2ccc(OC)cc2)cc1", "hERG current change (%, negative = inhibition) at 10uM": 13.6}]}]}
